SIRT5 block = SIRT5 desuccinylase inhibitors, primary screen, biochemical, fluorescence imaging, single point, set 5. actives 1.1% (n = 330,000). inhibition, % at 15 µM. AID 652115, 2013. Purified SirT5, succinyl-peptide AMC, trypsin-coupled fluorescence; in the data active means inhibition above about 15%; inconclusive means no clear call, values can overlap the other calls
CASP6 VEID inh = human caspase-6 inhibitors, primary screen, biochemical, VEID-R110 fluorescence, single point, set 2. inhibition, % at 12.5 µM. actives 0.53% (n = 350,000). purified caspase-6, Z-VEID-R110 cleavage fluorescence. P55212;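 active means mean inhibition across replicates at least about 35%, with every replicate also reaching that limit, limit read from the data; inconclusive means only one of the two criteria met; inactive means neither criterion met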;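 further: 0% = median of neutral control wells and 100% = no fluorescence left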
NSD2 HMT inh = NSD2 histone methyltransferase inhibitors, primary screen, biochemical, AlphaScreen, single concentration, set 2; AID 743445, 2014; inhibition, % at 12.5 µM; NSD2 peptide methylation, 120 min; actives 0.54% (n = 310,000); Histone-lysine N-methyltransferase NSD2 (Homo sapiens), O96028; in the data active means inhibition above about 50%
UBC9 SUMO inh = inhibitors of in vitro SUMOylation cascade, primary screen, biochemical, HTRF, uHTS. SUMO-conjugating enzyme UBC9 (Homo sapiens), P63279. HTRF SUMOylation assay, SAE1/SAE2 + UBC9. inhibition, % at 35 µM. actives 0.36% (n = 290,000); in the data active means inhibition above about 50%, passing the limit was not always enough; inconclusive means no clear call, values can overlap the other calls
* hit, by the source's call; ? = inconclusive; . = no result given. Most compounds without a hit are left out; they make up all but 1.6% or so of the library.

SMILES	SIRT5 block	CASP6 VEID inh	NSD2 HMT inh	UBC9 SUMO inh
CC(NC(=O)c1cc(Br)ccc1Br)c1ccccc1 (configuration not stated)	-3	.	-1	9
C[C@H]1CN([C@@H](C)CO)C(=O)c2cccc(NC(=O)Nc3ccc(F)cc3)c2O[C@@H]1CN(C)C(=O)NC1CCCCC1	0	-3	.	.
C[C@H]1CN([C@@H](C)CO)C(=O)c2cc(-c3ccccc3)cnc2O[C@@H]1CN(C)C(=O)Nc1ccc2c(c1)OCO2	9.5*	-1	.	.
C[C@@H]1CCCCO[C@@H](CN(C)C(=O)NC2CCCCC2)[C@H](C)CN([C@@H](C)CO)C(=O)c2cc(NC(=O)C3CCCCC3)ccc2O1	2	2	.	.
COc1ccccc1S(=O)(=O)N[C@H]1C=C[C@H](CC(=O)N2CCN(C)CC2)O[C@H]1CO	2	-1	.	.
CCN1CCN(C(=O)c2ccc(C(F)(F)F)cc2)CC1	20*	1	0	8
C[C@H](CO)N1C[C@H](C)[C@H](CN(C)S(=O)(=O)c2ccc(Cl)cc2)Oc2ccc(NC(=O)C3CC3)cc2C1=O	5	3	.	.
O=C(O)/C=C/C(=O)Nc1ccc(Oc2ccc(NC(=O)/C=C/C(=O)O)cc2)cc1	.	.	.	-2
O=C(Nc1cccc(Cl)c1)Nn1cnnc1	1	-7	-1	51*
O=C(C[C@@H]1C[C@H]2c3cc(NC(=O)Nc4ccccc4F)ccc3O[C@H]2[C@H](CO)O1)NC1CCCC1	0	99*	.	.
COc1ccc(OC)c(NC(=O)CSc2nnc(CNC(=O)c3cccs3)o2)c1	21*	-2	10	5
CSc1cnc2c(=O)n(C)c(=O)[nH]c2n1	-14	-3	-1	29
Oc1ccccc1N=Cc1c(O)ccc2ccccc12	23*	0	0	51
Cc1ccccc1C(=O)O/N=C(\N)Cc1cccs1	0	2	-3	5
O=C(NCC[C@H]1CC[C@H](NC(=O)C2CCC2)[C@@H](CO)O1)c1ccc(F)cc1	-2	0	.	.
COc1ccccc1S(=O)(=O)N(C)C[C@@H]1Oc2cc(C#CCC(C)C)ccc2S(=O)(=O)N([C@@H](C)CO)C[C@H]1C	30*	9	.	.
COc1ccc(NC(=S)N2CCC(C(=O)c3ccc(F)cc3)CC2)c(OC)c1	25*	10	1	12
C[C@@H]1CN([C@H](C)CO)S(=O)(=O)c2ccc(-c3cccc(F)c3)cc2O[C@H]1CN(C)S(=O)(=O)c1ccccc1	17*	-1	.	.
CC(=O)CC(=O)Nc1nc(C)cc(C)n1	0	-1	20	15
CCCCOc1ccc(C(O)C(CN2CCOCC2)c2ccccc2)cc1 (configuration not stated)	15*	0	4	6
Cc1ccc(CN(C)C[C@@H]2OCc3cnnn3CCCC(=O)N([C@H](C)CO)C[C@@H]2C)cc1	18*	0	.	.
CC(C)NC(=O)Nc1cccc2c1O[C@@H](CN(C)C(=O)NC1CCCCC1)[C@@H](C)CN([C@H](C)CO)C2=O	-5	-5	.	.
Cc1ccccc1-c1cnc2c(c1)C(=O)N([C@H](C)CO)C[C@@H](C)[C@H](CN(C)Cc1cccnc1)O2	-1	2	.	.
CCC1=NN(C(=O)c2ccc(Cl)cc2)C(O)(c2ccccc2)C1 (configuration not stated)	-1	0	1	9
C[C@H]1CN([C@@H](C)CO)C(=O)Cc2cc(NS(=O)(=O)c3ccc(Cl)cc3)ccc2O[C@@H]1CN(C)Cc1ccc(Cl)c(Cl)c1	15*	.	.	.
SMILES	SIRT5 block	CASP6 VEID inh	NSD2 HMT inh	UBC9 SUMO inh
C[C@@H]1CN([C@H](C)CO)C(=O)c2cc(C#CC3(O)CCCC3)cnc2O[C@H]1CN(C)Cc1cccnc1	0	3	.	.
C[C@@H]1CN([C@@H](C)CO)C(=O)Cc2cc(NC(=O)CCCCCC(=O)Nc3ccccc3N)ccc2O[C@@H]1CN(C)Cc1ccc(Oc2ccccc2)cc1	26*	1	.	.
CN(C)S(=O)(=O)c1cccc(NC(=S)N/N=C/c2ccc(O)c(O)c2O)c1	3	38*	-6	52*
CC(C)NC(=O)N(C)C[C@@H]1Oc2ccc(NC(=O)CCN3CCOCC3)cc2C(=O)N([C@H](C)CO)C[C@@H]1C	0	-1	.	.
Cc1nnc(SCC(=O)NC2CCCCCC2)n1C(C)C	-1	44*	.	18
COc1cc(/C=C2/C(=O)NN(c3ccc(Cl)cc3)C2=O)cc(Br)c1O	8	81*	28	-9
O=C(CCN1C(=O)S/C(=C\c2ccccc2)C1=O)Nc1ccc(S(=O)(=O)Nc2nccs2)cc1	.	.	17	-8
COc1ccc(S(=O)(=O)N(C)C[C@@H]2OCCCC[C@@H](C)Oc3ccc(NS(=O)(=O)c4ccc(C)cc4)cc3C(=O)N([C@@H](C)CO)C[C@@H]2C)cc1	23*	0	.	.
COc1ccc(-n2nnnc2SCC(=O)c2ccc3c(c2)OCCO3)c(OC)c1	27*	1	-2	10
COc1ccc(NC(=O)N(C)C[C@@H]2Oc3cc(C#CCC(C)C)ccc3S(=O)(=O)N([C@@H](C)CO)C[C@H]2C)cc1	31*	1	.	.
O=C(O)c1cc(N/N=C/c2ccc3c(c2)OCCO3)ccc1Cl	-1	-3	2	-7
O=C(Cc1cccs1)N/N=C/C=C/c1ccco1	-2	38*	2	35
Cc1ccc2c(c1)c1c(n2CC(O)CNC(C)(C)C)CCCC1 (configuration not stated)	.	65*	.	2
Cc1nn(-c2ccccc2)c2c1C(c1c(C)[nH]c(C#N)c1C)C(C#N)=C(N)O2 (configuration not stated)	.	.	-2	75*
C[C@H]1CN([C@@H](C)CO)C(=O)c2cc(-c3ccccc3)cnc2O[C@@H]1CN(C)C	-1	2	.	.
O=S(=O)(NC[C@H]1CC[C@@H]2NC[C@@H]2O1)c1ccccc1F	-1	-4	.	.
Cc1[nH]n2c(=O)cc(-c3ccc([N+](=O)[O-])cc3)nc2c1-c1ccccc1	.	.	18	.
COc1nc(N2CCOCC2)nc(-n2cccc2)n1	23*	-4	2	-4
C[C@H]1CN([C@@H](C)CO)S(=O)(=O)c2ccc(/C=C/c3ccccc3)cc2O[C@@H]1CN(C)C(=O)NC1CCCCC1	30*	1	.	.
Cc1ccc(C(=O)N/C(=C\c2ccco2)C(=O)NCCN2CCCCC2)cc1C	0	-8	5	6
Cn1c(SCC(=O)NCC2CCCO2)nnc1-c1ccc(Cl)cc1 (configuration not stated)	19*	-1	.	.
CO[C@H]1CN(C)C(=O)c2cccc(C#N)c2OC[C@H]2O[C@H](CC[C@@H]2OC)CCN(C)C(=O)[C@H]1C	21*	-15	.	.
CCOC(=O)C1=NOC(CNC(=O)c2ccccc2Cl)C1 (configuration not stated)	-2	-1	-1	5
C[C@@H]1CN([C@H](C)CO)C(=O)Cc2cc(NS(=O)(=O)c3ccc(Cl)cc3)ccc2O[C@H]1CN(C)Cc1ccc(Oc2ccccc2)cc1	20*	1	.	.
O=C(C[C@H]1C[C@H]2c3cc(NC(=O)Nc4ccccc4F)ccc3O[C@H]2[C@@H](CO)O1)NCc1cc(F)ccc1F	-3	2	.	.
COc1ccc(NC(=O)Nc2ccccc2SC)cc1OC	-2	1	2	3
CCN(CC)CCSc1nc(O)c(-c2ccccc2)c(=O)n1-c1ccccc1	16*	-3	5	-3
CC(C)c1nnc(N2C(=O)c3oc4ccccc4c(=O)c3C2c2ccco2)s1 (configuration not stated)	.	.	6	19
